D2 antag: antagonizes the human D2 dopamine receptor | P14416 | HEK293 TREx D2 cells, calcium flux, dopamine EC80 | inhibition, % at 10 µM | 340,000 compounds, 2% hits | AID 485344; in the data active = inhibition above about 30%; inactive = below that, where a call was filed; note: 0% is about no effect
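Dopamine at EC80 is the agonist stimulus; test compounds precede it by 180 s. Calcium flux read kinetically in a force-coupled, inducible HEK293 T-REx D2 cell line.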
D2 ag-1: activates the human D2 dopamine receptor | P14416 | HEK293 T-REx D2 cells, calcium flux agonist mode | activation, % at 2 µM | 340,000 compounds, 0.53% hits | AID 485358;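 active = activation over 3 SD above normal in the single-dose calcium agonist read, cut at about 30% in these data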; note: 0% is about no effect
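HEK293 Trex D2 cells, tetracycline-induced, o/n 30 C 5% CO2; no-wash Ca dye, RT 30–90 min; 10-cycle baseline, 23 nl cpd added, kinetic Ca read 180 s; agonist hits = positive Ca response.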
D2 PAM-1: positive allosteric modulators of human D2 dopamine receptor | HEK293 T-REx D2, calcium flux, EC20 dopamine potentiation | AID 485347 | 340,000 compounds, 0.34% hits | potentiation, % at 10 µM | P14416;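 active = potentiation over 3 SD above the plate norm, cut at about 30% in these data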; note: 0% is about no effect
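Calcium flux readout, no-wash dye, 1 read/s. Inducible HEK293 Trex D2 line, overnight 30 C. Compound alone 180 s (agonist flags), then EC20 dopamine, another 180 s to score potentiation.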
D2 ag-2: human D2 receptor agonism in beta-arrestin assay; DiscoveRx PathHunter D2 beta-arrestin, luminescence, 90 min; 100% = 57 uM dopamine signal; activation, % (no concentration beside the values); 360,000 compounds, 0.084% hits; in the data active = activation above about 40%; inconclusive = between about 15% and that limit
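DiscoveRx PathHunter D2 beta-arrestin cells (2,100/well) attached overnight, then compound-stimulated 90 min at 37 C in HBSS/10 mM HEPES/0.1% Tween-20 buffer; beta-galactosidase complementation read by luminescence after 1 h at ambient temperature. Dopamine 57 uM final (EC100) as control.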
D2 PAM-2: potentiates the human D2 dopamine receptor allosterically. P14416. DiscoveRx D2 beta-arrestin cells, luminescence, 90 min; 100% = 57 uM dopamine signal. 360,000 compounds, 0.23% hits. potentiation, % (no concentration beside the values); in the data active = potentiation above about 50%; inconclusive = mostly about 30% to 49%
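D2 cells co-treated with compound plus 50 nM dopamine (EC20) for 90 min at 37 deg C to detect potentiation. Beta-arrestin recruitment was read as enzyme-fragment luminescence after 1 h at ambient temperature. Full response was set by 57 uM dopamine.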
D3 arrestin ag: activates human D3 dopamine receptor beta-arrestin recruitment. DiscoveRx D3 beta-arrestin cells, luminescence, 90 min. shares compounds with D2 ag-1. 2,300 compounds, 4% hits. AID 720506. Potency, µM (top dose mostly 76.9 µM), inactives show at the top dose activation, most hits filed as activators;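 note: potency is the fitted concentration of half-maximal effect; 100% = dopamine control response; nearly all actives have a fitted effect of over 70% in size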
Target sequence (P35462 whole entry, looked up): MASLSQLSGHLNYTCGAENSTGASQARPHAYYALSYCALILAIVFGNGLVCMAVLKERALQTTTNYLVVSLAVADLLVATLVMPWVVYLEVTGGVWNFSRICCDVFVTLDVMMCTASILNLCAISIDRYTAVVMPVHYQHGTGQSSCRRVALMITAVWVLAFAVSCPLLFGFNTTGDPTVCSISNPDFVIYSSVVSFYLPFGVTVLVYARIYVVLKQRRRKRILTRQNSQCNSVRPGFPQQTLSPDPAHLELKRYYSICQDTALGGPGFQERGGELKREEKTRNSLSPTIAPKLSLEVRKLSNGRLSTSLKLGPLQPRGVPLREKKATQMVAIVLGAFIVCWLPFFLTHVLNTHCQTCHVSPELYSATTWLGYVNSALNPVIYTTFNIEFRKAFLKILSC
D2 ag-3: D2 receptor agonism, beta-arrestin counterscreen; shares compounds with D2 ag-1; DiscoveRx PathHunter D2 beta-arrestin, luminescence, 90 min; response scale: percent relative to full dopamine signal; AID 720507; Potency, µM (doses to about 76.9 µM), for the others: at the top dose activation, hits mostly activators; 2,300 compounds, 5.9% hits; note: potency is the fitted concentration of half-maximal effect; % of control where 0% means no effect; nearly all actives have a fitted effect of over 70% in size
Starred values were filed as active, the others as inactive; u = inconclusive; x = no result given. Only some compounds are listed: those with a hit (about 2.4% of all), similar ones and a draw of the others. Unless noted, calls come from the whole dose curve; as a rule, active = well fitted activation curve with a large enough effect; inconclusive = small, poorly fitted or top-dose-only effect; inactive = flat fitted curve, though single readings scatter.

SMILES	D2 antag	D2 ag-1	D2 PAM-1	D2 ag-2	D2 PAM-2	D3 arrestin ag	D2 ag-3
CCN(c1ccccc1)S(=O)(=O)c1c(C)nc2scc(C)n2c1=O	x	-1	-1	x	x	x	x
Cc1ncoc1C(=O)N1CCCC(N2CCN(c3ccccc3F)CC2)C1 (configuration not stated)	1	36*	-12	-3	-26	-14%	-2%
O=[N+]([O-])c1cccc(-c2ccc(CN3CCN(c4ccccc4)CC3)o2)c1	47*	52*	-22	4	-16	3%	14%
COc1ccccc1N1CCN(CC(=O)Nc2ccc(CN3CCCCC3)cc2)CC1	39*	31*	-24	12	-9	-7%	13%
COc1ccc(-c2cc(C(=O)NCCN3CCOCC3)no2)cc1OC	-1	0	-2	-2	-14	x	x
COc1ccc(CN2CCN(C(=O)c3cccs3)CC2)cc1Br	x	x	x	15	3	x	x
O=C(COC(=O)c1ccc(F)cc1F)Nc1cc(S(=O)(=O)N2CCOCC2)ccc1Cl	-10	0	4	-1	-10	x	x
CC(C)(C)c1ccc(C(=O)N2CCN(Cc3ccccc3)CC2)cc1	19	17	-13	-2	-47	x	x
CCc1ccccc1NC(=S)N1CCN(c2ccccn2)CC1	1	33*	-16	3	-16	-7%	u
Cc1ccc(C(C)C)c(OCC(=O)Nc2c(C(=O)c3ccc(F)cc3)oc3ccccc23)c1	x	x	2	x	x	x	x
O=C(c1cc2ccccc2o1)N1CCN(CCOc2ccccc2)CC1	96*	76*	-38	u	-27	0.2µM*	u
COc1ccc(C)cc1NC(=O)NC(C)c1ccc2c(c1)OCO2 (configuration not stated)	8	65*	-22	-3	-30	-5%	-6%
O=S(=O)(Nc1ccc(-c2cn3ccccc3n2)cc1)c1ccccc1	40*	0	5	5	-1	16%	15%
O=C(Nc1nc2ccc(S(=O)(=O)N3CCCC3)cc2s1)c1cccs1	-21	0	6	-2	-28	x	x
CC1CC1C(=O)Nc1ccc(S(=O)(=O)N2CCCCC2)cc1 (configuration not stated)	x	x	x	-2	-22	1%	3%
NCCCn1cnc2ccccc21	3	1	x	-5	-1	-2%	1%
O=C(C1CCCN(Cc2ccc3c(c2)OCO3)C1)N1CCCC1 (configuration not stated)	-13	0	1	-1	-4	x	x
COc1ccc(NS(=O)(=O)c2cccc(C(=O)N3CCC3)c2)cc1	-33	16	-5	-4	-7	4%	-5%
COc1ccc(NC(=O)c2cc(C3CCCCN3S(=O)(=O)c3c(C)noc3C)on2)c(C)c1 (configuration not stated)	x	x	x	-3	-8	x	x
Cc1ccc(N(CC(=O)N2CCN(c3cccc(C)c3C)CC2)S(=O)(=O)c2c(C)nn(C)c2C)cc1	x	-1	10	x	x	x	x
O=C(CSc1ncnc2scc(-c3ccc(F)cc3)c12)c1ccc2c(c1)OCCO2	6	50*	1	1	-20	8%	2%
CCCN(CCC)CCOc1cc(C)ccc1C(C)C	x	x	x	u	-10	20%	u
CC1SC2(NC1=O)C1CC3CC(C1)CC2C3 (configuration not stated)	x	x	x	3	-3	x	x
COCCNc1nc(NCc2ccccc2)c2cnn(C)c2n1	x	x	x	0	-7	x	x
CCOc1cccc2cc(-c3nc4sc5c(c4c(=O)[nH]3)CCC(C)C5)c(=O)oc12 (configuration not stated)	x	0	-2	x	x	x	x
SMILES	D2 antag	D2 ag-1	D2 PAM-1	D2 ag-2	D2 PAM-2	D3 arrestin ag	D2 ag-3
O=C(COC(=O)CCc1c[nH]c2ccccc12)NCc1ccc2c(c1)OCO2	-4	74*	-21	-5	-1	-6%	1%
CCOc1ccccc1N1CCN(Cc2c(C)n(C)n(-c3ccccc3)c2=O)CC1	85*	31*	-25	-3	-7	-10%	1%
S=C(NCCCc1ccccc1)NC1CCCCC1	-3	37*	-19	-3	-21	5%	-1%
CC(=O)Nc1ccc(/C=N/N2C(=O)NC(C)(c3ccc(OC(F)F)cc3)C2=O)cc1 (configuration not stated)	47*	37*	-14	-2	-14	-8%	-4%
CCn1c(=O)cc(SCC(=O)NCCN2CCN(Cc3ccccc3)CC2)c2ccccc21	18	44*	-22	4	-16	-9%	11%
NC(=O)c1cccc([N+](=O)[O-])c1	-11	0	10	4	-6	x	x
Cc1ccccc1-n1nnnc1Sc1nnnn1-c1ccccc1	12	0	2	-1	-10	x	x
CCOc1ccc(CCNC(=O)Cn2nnc(-c3ccccc3)n2)cc1OCC	x	1	-13	x	x	x	x
Cn1c(=O)[nH]c(=O)c2c1nc(N1CCOCC1)n2CCN1CCOCC1	-6	1	3	-4	-3	x	x
COC(=O)c1[nH]c2ccccc2c1NC(=O)CN1CCN(C(=O)c2ccco2)CC1	21	58*	-19	u	9	u	19%
Cc1cc(C2=NNC(=NCCc3ccccc3)SC2)c(C)n1CC1CCCO1 (configuration not stated)	22	22	-20	4	-17	-11%	-1%
Cc1ccc(S(=O)(=O)N2CCOC2CNC(=O)C(=O)NCc2ccc3c(c2)OCO3)cc1 (configuration not stated)	66*	4	-3	-1	-13	-1%	4%
CCOc1ccc(CCNC(=O)c2c(C)oc3ncnc(N4CCOCC4)c23)cc1	x	-1	6	x	x	x	x
Cc1ccccc1OCC(=O)N(Cc1ccc(N(C)C)cc1)CC1CCCO1 (configuration not stated)	x	-1	3	x	x	x	x
Cc1ccc(SCCNC(=S)Nc2ccc(C)cc2C)cc1	2	27	-15	-2	1	-10%	-2%

Screening results (PubChem BioAssay)
